Source: PubChem BioAssay
D1 ag: human D1 receptor agonism | P21728 | activation, % at 2 µM | 360,000 compounds, 1% hits | HEK293 T-REx D1 cells, calcium flux, agonist mode; in the data active means activation above about 30%; further: 0% is about no effect
Target sequence (P21728 whole entry, looked up): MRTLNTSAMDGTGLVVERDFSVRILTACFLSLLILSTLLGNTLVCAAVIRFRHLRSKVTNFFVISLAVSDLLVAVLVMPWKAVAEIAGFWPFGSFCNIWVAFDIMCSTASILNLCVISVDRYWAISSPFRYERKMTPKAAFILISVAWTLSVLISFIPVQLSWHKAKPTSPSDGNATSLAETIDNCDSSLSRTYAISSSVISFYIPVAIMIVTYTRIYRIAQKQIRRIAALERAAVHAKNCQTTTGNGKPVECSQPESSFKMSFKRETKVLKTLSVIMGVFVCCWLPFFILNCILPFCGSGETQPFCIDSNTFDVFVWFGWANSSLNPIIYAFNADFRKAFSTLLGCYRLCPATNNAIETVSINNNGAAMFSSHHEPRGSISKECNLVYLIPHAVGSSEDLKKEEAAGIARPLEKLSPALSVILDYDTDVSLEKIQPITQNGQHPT
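Tetracycline-induced HEK293 TREx D1 cells, force-coupled to calcium signalling, were dye-loaded with a no-wash calcium kit. Compound was pin-added after a 10 s baseline. Fluorescence was read kinetically at 1 cycle/s for 180 s, with calcium rises flagged as agonism.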
D3 antag: D3 dopamine receptor (human) antagonism | P35462 | D3R cells, DiscoveRx beta-arrestin luminescence, antagonist mode; stronger effect = lower value | max response, negative = inhibition, % | 360,000 compounds, 2.5% hits | AID 652054; in the data active means max response below about -50%; inconclusive means no clear call, values can overlap the other calls; further: on the % scale 0 is the no-effect control and ±100 the full control effect
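Cells plated overnight at 1500 cells/well, then exposed to library compounds with dopamine controls for 90 minutes at 37 degrees C. DiscoveRx reagent added for 30–60 minutes at room temperature; luminescence read, quantitative HTS format.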
DRD3 agonist: agonists of human D3 dopamine receptor; AID 652048; D3R DiscoveRx beta-arrestin cells, luminescence, 90 min; P35462; 410,000 compounds, 0.58% hits; max activation, %; in the data active means max activation above about 30%; further: 0% is about no effect
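Agonist-mode cell screen: cells plated at 1500/well and incubated overnight at 37 °C, then exposed to library compounds for 90 min at 37 °C. Detection reagent was added for 30–60 min at room temperature, and luminescence was read.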
D1 potentiator: enhances dopamine response at the human D1 receptor. P21728. HEK293 TREx D1 cells, calcium flux, dopamine EC20 potentiation. potentiation, % at 10 µM. 360,000 compounds, 0.036% hits. AID 504651; in the data active means potentiation above about 30%; further: 0% is about no effect
D1 antagonist: human D1 dopamine receptor antagonism; HEK293 TREx D1 cells, calcium flux, dopamine EC80; stronger effect = lower value; P21728; activity change, negative = inhibition, % at 10 µM; 360,000 compounds, 3.2% hits; AID 504652; in the data active means activity change below about -30%; further: on the % scale 0 is the no-effect control and ±100 the full control effect
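Tetracycline-induced HEK293 Trex D1 cells, force-coupled to calcium, dye-loaded; compounds added and read 180 s, then EC80 dopamine added and calcium flux tracked kinetically another 180 s.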
* hit, by the source's call; ? = inconclusive; nt = not tested or not shown; ! = repeats disagree. The list is not random: actives were taken first. Their share in the collection is about 6%.

SMILES	D1 ag	D3 antag	DRD3 agonist	D1 potentiator	D1 antagonist
Oc1ccc(/C(Cc2ccc3ccccc3n2)=N\Nc2ccccc2)c(O)c1	2	?	3	-3	4
CC1=C(C(=O)Nc2ccc(C)cc2C)C(c2ccc(C)o2)NC(=S)N1 (stereo not drawn)	2	-22	-4	-7	-8
CC(=O)c1ccc(S(=O)(=O)NC2CC(=O)N(c3ccc(C)c(C)c3)C2)cc1 (stereo not drawn)	28	7	-4	-2	-31*
CC(Oc1ccc(F)cc1)C(=O)Nc1cc(-c2ccc(F)c(F)c2)no1 (stereo not drawn)	111*	nt	-1	-1	-41*
COc1cc(SC)ccc1C(=O)OCC(=O)NC1CCCCC1	1	-1	-6	2	-32*
COc1ccccc1NS(=O)(=O)c1ccc(OC)c([N+](=O)[O-])c1	3	-18	-4	-1	-21
Cc1nc2c3ccccc3nc(NNC(=O)CCC(=O)N3CCN(c4cccc(C(F)(F)F)c4)CC3)n2n1	3	nt	-19	-2	-14
CCN1C(=O)[C@@H]2[C@@H](c3ccc(-c4ccc(F)cc4)cc3)N3CCCC[C@@]3(C(=O)OC)[C@@H]2C1=O	-1	7	-18	1	-5
O=C(Cn1c(C(=O)NCC2CCCO2)cc2sccc21)c1ccccc1 (stereo not drawn)	1	12	8	-5	-50*
CCOC(=O)[C@]12CCCC=C1N(Cc1cccc3ccccc13)C(=O)[C@H](CC(=O)N1CCC(c3ccccc3)CC1)C2	nt	8	1	nt	nt
CCOc1ccc(-n2c(=O)c3c4c(sc3n(CC(=O)NC(C)CC)c2=O)CCCC4)cc1 (stereo not drawn)	-1	nt	-2	1	5
Cc1ccc(Oc2ccc(NC(=O)c3ccco3)cc2)cc1	19	24	-2	-11	-47*
COc1ccc(-c2noc(CCC(=O)N3CCN(c4ccccc4C(F)(F)F)CC3)n2)cc1	nt	117	31*	nt	nt
CC(Sc1nc(N)cc(=O)[nH]1)C(=O)Nc1nc2c(s1)CCCC2 (stereo not drawn)	3	-3	-2	-7	-41*
CC(C)(C)C(=O)NC(=S)NNC(=O)C(c1ccccc1)c1ccccc1	350*	-27	-18	34*	24
Cc1ccc(S(=O)(=O)C2CS(=O)(=O)CC2O)cc1 (stereo not drawn)	4	18	0	-1	3
CCSc1nc2ccccc2n1C(=O)/C=C/c1ccc(OC)c(OC)c1	2	-51*	-1	4	14
Cc1cc(Br)ccc1NC(=O)CN1C(=O)C2C3CC(c4ccccc4)C(C3)C2C1=O (stereo not drawn)	1	59	4	-8	-39*
COC(=O)c1cnc(Nc2nc(C(N)c3ccccc3Cl)cs2)nc1C(F)(F)F (stereo not drawn)	nt	-21	0	nt	nt
COC1C=CC=C(C)C(=O)NC2=CC(=O)C(N)=C(CC(C)CC(OC)C(O)C(C)C=C(C)C1OC(N)=O)C2=O (stereo not drawn)	nt	-1	-8	nt	nt
O=C(CNC(=O)c1ccco1)OCc1c(F)cccc1Cl	4	14	-5	1	7
CCOc1nc(NC(=O)NS(=O)(=O)c2ccccc2F)nc(-c2ccccc2)n1	1	9	2	1	-31*
NC(=O)NC(CC(=O)NCCCc1ccccc1)c1ccc(Cl)cc1 (stereo not drawn)	2	-55*	-24	2	11
COc1ccc(OCC(=O)Nc2ccc(N3CCN(C(=O)c4ccco4)CC3)cc2)cc1	6	3	5	-6	-8
Cc1ccc(S(=O)(=O)NC2=C(N3CCN(Cc4ccccc4)CC3)C(=O)c3ccccc3C2=O)cc1	-1	-60*	-35	-5	-3
SMILES	D1 ag	D3 antag	DRD3 agonist	D1 potentiator	D1 antagonist
Cc1ccc(C(C)C)cc1OCC(=O)N/N=C/c1ccc2c(c1)OCCO2	1	14	48*	-3	-1
Cc1cccc(C(=O)NCCN2CCCC2)c1	0	-66*	-6	3	-1
Fc1ccc(COc2cccc(CNCc3ccncc3)c2)cc1	11	15	34*	-2	-6
FC(F)(F)c1cccc(OCCN2CCN(Cc3ccccc3)CC2)c1	0	-82*	-52	9	6
COc1ccc(-c2cnn3c4c(c(C)nc23)CCN4C(C)C)cc1OC	0	33	41*	1	-17
CN1CCC(N(C)C(=O)c2cc(-c3ccccc3Cl)nc3ccccc23)CC1	4	-60*	-11	-2	8
C=CCN1CCN(C(=O)c2cc3c(s2)CCCC3)CC1	1	-58*	-26	9	-1
CCn1nc(C)cc1-c1nnc(Sc2ncc([N+](=O)[O-])s2)n1C	0	-117*	-25	0	-1
CC(C)C1C(=O)N(Cc2cn(CCC3OCCCO3)nn2)CCS(=O)(=O)N1Cc1ccc(-c2ccc(Cl)c(Cl)c2)cc1 (stereo not drawn)	nt	14	1	nt	nt
CC(C)N(CCC(=O)c1ccc2ccccc2c1)Cc1ccccc1	1	-132*	-76	-7	-32*
O=C1[C@H](c2ccccc2)[C@@H](c2ccccc2)N1c1ccncc1	nt	1	-5	nt	nt
CC(=O)c1ccc(Nc2cc(C)nc3ccccc23)cc1	0	2	-2	1	7
Cc1cccc(N2CCN(Cc3ccc(Br)o3)CC2)c1C	-1	-56*	-26	-10	2
COc1ccccc1N1CCN(C(=O)c2ccc3[nH]c(C)c(C)c3c2)CC1	2	-24	-12	-6	13
CC(C)C[C@H](NC(=O)N1CCCCCC1)C(=O)O	1	14	16	8	1
C=CCNC(=S)Nc1ccc2nsnc2c1	7	4	9	-4	-90*
O=C(N/N=C/c1cc([N+](=O)[O-])ccc1O)C1CCCCC1	3	-88*	-11	-2	-2
CC(C)c1ccccc1NC(=O)Cn1cnc2c1c(=O)n(C)c(=O)n2C	4	nt	2	-1	6
CC1(C)CC2CC(C)(CN2/C=C2/CCCCC2=O)C1 (stereo not drawn)	2	0	10	-3	33
COc1ccccc1C1C(C(N)=O)=C(C)Nc2nc(SCc3ccccc3F)nn21 (stereo not drawn)	1	nt	-5	3	-4
COc1ccc(C(=O)NCCNC(C)=O)cc1S(=O)(=O)NCc1ccc(Cl)cc1	3	?	1	9	31
Cc1ncc(CN2CCC(n3nccc3NC(=O)c3ccccc3)CC2)s1	2	10	1	-1	-6
O=C(Nc1ccc(Cl)cn1)c1ccc2nccnc2c1	3	5	2	0	-3
Cn1c(SCc2ccccc2)nc2c1c(=O)[nH]c(=O)n2C	0	10	18	-4	-35*
O=C1c2cccnc2C(Nc2ccccc2Br)N1Cc1ccco1 (stereo not drawn)	-3	-16	2	7	-53*
CCCCCCSc1cccc(-c2nc3ccc(C)cn3c2NCc2ccccc2)c1	-1	108	14	-3	9
